Laboratory results from PubChem BioAssay (NCATS).
Results filed as inconclusive are left out. Active and inactive are the calls of the source. Calls follow the shape of the dose curve; as a rule, active = well fitted inhibition curve with a large enough effect; inconclusive = small, poorly fitted or top-dose-only effect; inactive = flat fitted curve, though single readings scatter.

biological target: Calcium and integrin-binding protein 1 (Homo sapiens) (UniProt Q99828); assay: Primary qHTS for Identification of Calcium Integrin Binding Protein 1 (CIB1) Competitor (AID 1508620); conditions: CIB1-GST / FITC-alphaIIb peptide fluorescence polarization; series mostly up to 114 µM; activity change, negative = inhibition: at the top concentration; also: top concentration of the series differs between compounds
Sequence (Q99828 whole entry, looked up): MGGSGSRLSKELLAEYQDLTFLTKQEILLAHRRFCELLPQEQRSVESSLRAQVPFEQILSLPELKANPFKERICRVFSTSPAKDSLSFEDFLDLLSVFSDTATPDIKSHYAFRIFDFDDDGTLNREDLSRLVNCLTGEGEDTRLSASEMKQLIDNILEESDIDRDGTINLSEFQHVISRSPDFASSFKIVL
Method in brief: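 Fluorescence polarization competition: GST-tagged CIB1 (1 uM final) preincubated with compound 15 min at room temperature, then FITC-labelled alphaIIb peptide (100 nM final) added. After 15 min at room temperature, polarization read at Ex 480/Em 540.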
% is scaled to controls: 0 for no effect and ±100 for the full control effect.

Row | SMILES | activity change, negative = inhibition | Potency
1 | C=C(C)C1=C[C@@]2(C)C(=CC1=O)CC[C@@H](O)[C@@H]2C | -3.03% (inactive) | 
2 | C=C(C)C(=O)O[C@H]1[C@H]2C(=C)C(=O)O[C@@H]2C[C@@H](C)[C@@H]2O[C@@H]2C(=O)[C@](C)(O)[C@@H]1OC(=O)C(=C)C | -4.45% [at 57.7 µM] (inactive) | 
3 | C/C=C(/C=C(C)/C=C/C=C/C=C(\C)C(=O)C12OC1C(O)(CCO)NC2=O)C(=O)OC (stereo unspecified) | -1.87% [at 57.7 µM] (inactive) | 
4 | C[C@H]1CC[C@@]2(OC1)O[C@H]1CC3[C@@H]4CC[C@@H]5C[C@@H](O[C@@H]6O[C@H](CO)[C@@H](O[C@@H]7O[C@@H](C)[C@H](O)[C@@H](O)[C@H]7O)[C@H](O)[C@H]6O[C@@H]6O[C@H](CO)[C@@H](O)[C@H](O)[C@H]6O)CC[C@]5(C)C4CC[C@]3(C)[C@H]1[C@@H]2C (stereo partly specified) | -6.49% [at 30.2 µM] (inactive) | 
5 | CC[C@@H](C)Nc1cc(C(=O)NC2CC3CC[C@@H](C2)N3c2ccc(C(=O)C3CC3)cn2)c(C)cc1C(N)=O (stereo partly specified) | -3.05% (inactive) | 
6 | CCCCOC(=O)NS(=O)(=O)c1sc(CC(C)C)cc1-c1ccc(Cn2ccnc2)cc1 | 2.33% (inactive) | 
7 | CC(O)(C(=O)C1CC1(CO)COC1OC(CO)C(O)C(O)C1O)C1C(O)CC2C3CC=C4CC(O)CC(O)C4(C)C3C(O)CC21C (stereo unspecified) | 1.47% [at 30.2 µM] (inactive) | 
8 | Cc1nc2c(C(F)(F)F)cccc2nc1-c1ccc(-c2cccc(S(C)(=O)=O)c2)cc1 | 1.87% (inactive) | 
9 | Cc1cccc(-c2[nH]ncc2-c2ccc(F)c(-c3cnn(CCO)c3)c2)n1 | 0.244% (inactive) | 
10 | CC(C)(F)CC(NC(c1ccc(-c2ccc(S(C)(=O)=O)cc2)cc1)C(F)(F)F)C(=O)NC1(C#N)CC1 (stereo unspecified) | 3.22% (inactive) | 
11 | CC(C)(C)C1CCN(C(=O)n2ncc(C(O)(c3ccccc3)c3ccccc3)n2)CC1 | -3.66% (inactive) | 
12 | CCCCCCCOc1cc2c(cc1/C(C)=C/c1ccc(C(=O)O)cc1)C(C)(C)CCS2(=O)=O | 17.6% (inactive) | 
13 | CC(=O)OC1C(OC(=O)c2ccccc2)C2C(C)(C)CCC(OC(C)=O)C2(C)C23CCC(C)(C2)C(=O)CC13 (stereo unspecified) | 3.8% [at 57.7 µM] (inactive) | 
14 | Cc1ccc(-c2ncccn2)c(C(=O)N2C[C@H](COc3ccc(F)cn3)CC[C@H]2C)c1 | 1.43% (inactive) | 
15 | CC1(CO)CC2C(O)C3=C(CC(C)(O)C2C1)C(=O)OC3 (stereo unspecified) | 3.95% (inactive) | 
16 | C=C[C@@]1(C)C=C2C(=O)C(O)=C3[C@](C)(C(=O)O)CC[C@@H]4C[C@]34[C@]2(O)C(=O)C1 | -10.9% [at 57.7 µM] (inactive) | 

Row | SMILES | activity change, negative = inhibition | Potency
17 | Cc1cn(CCN2CCN(c3ccccc3-c3cc(C#N)cc(C(=O)NCCCN4CCCC4)c3)CC2)c2ccccc12 |  | inactive
18 | OC(CC1c2ccccc2-c2cncn21)C1CCCCC1 (stereo unspecified) | -3.33% (inactive) | 
19 | CCn1nc(C2CCN(C(=O)CCO)CC2)nc1-c1cnc(N)c(-c2nnc(C(C)(C)C)o2)n1 | 1.92% (inactive) | 
20 | COc1ccccc1N1CCN(CC(C(=O)NC(C)(C)C)c2ccccc2)CC1 (stereo unspecified) | -5.09% (inactive) | 
21 | COc1ccc(C2(N(C)C(=O)c3ccc(NC(=O)c4ccco4)cc3)CCOCC2)cc1 | 2.99% (inactive) | 
22 | CC(C)C[C@@H](N)C(=O)N[C@H]1C(=O)N[C@@H](CC(N)=O)C(=O)N[C@H]2C(=O)N[C@H]3C(=O)N[C@H](C(=O)N[C@H](C(=O)O)c4cc(O)cc(O)c4-c4cc3ccc4O)[C@H](O)c3ccc(c(Cl)c3)Oc3cc2cc(c3O[C@@H]2O[C@H](CO)[C@@H](O)[C@H](O)[C@H]2O[C@H]2C[C@](C)(N)[C@H](O)[C@H](C)O2)Oc2ccc(cc2Cl)[C@H]1O | 0.635% [at 57.7 µM] (inactive) | 
23 | C=C1C(=O)OC2C3=C(C)C(=O)CC3C(C)CC(O)C12 (stereo unspecified) | -5.59% (inactive) | 
24 | CCOC(=O)[C@@]1(CCCCCCOc2ccc(Cl)cc2)CO1 | 1.22% [at 57.7 µM] (inactive) | 
25 | CCCCc1c(-c2ccc(OC)cc2)[nH]c2nccnc12 | 5.09% (inactive) | 
26 | CC1(C)CC[C@]23CO[C@@]4(CCC5[C@@]6(C)CC[C@H](O[C@@H]7OC[C@H](O[C@@H]8O[C@H](CO)[C@@H](O)[C@H](O)[C@H]8O[C@@H]8OC[C@@H](O)[C@H](O)[C@H]8O)[C@H](O)[C@H]7O[C@@H]7O[C@H](CO)[C@@H](O)[C@H](O)[C@H]7O)[C@@](C)(CO)C6CC[C@@]5(C)[C@]4(C)C[C@H]2O)[C@@H]3C1 (stereo partly specified) | 2.42% [at 30.2 µM] (inactive) | 
27 | Cc1cc2c(F)c(Oc3ncnn4cc(OCC(C)OC(=O)C(C)N)c(C)c34)ccc2[nH]1 (stereo unspecified) | -10.4% (inactive) | 
28 | COc1ccc(C(=O)Nc2c(Cl)cncc2Cl)cc1OC1CCCC1 | -9.04% (inactive) | 
29 | CCOC(=O)c1csc(Nc2ccc(Cl)cc2)n1 | -0.012% (inactive) | 
30 | CCCCOc1ccc(S(=O)(=O)n2c(C)nc3ccccc32)cc1 | -1.67% [at 57.7 µM] (inactive) | 
31 | C[C@@H](O[C@H]1OCCN(Cc2nn(P(=O)(O)O)c(=O)[nH]2)[C@H]1c1ccc(F)cc1)c1cc(C(F)(F)F)cc(C(F)(F)F)c1 | -0.816% [at 57.7 µM] (inactive) | 
